Legend:
Test in all cases: growth inhibition (% activity, log2 RLU normalised to DMSO / staurosporine); higher = more growth inhibition
Conditions in all cases: 33 µM
[1] = system: DIPGX29 (H3.3 K27M diffuse intrinsic pontine glioma line)
Outline: (§1)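 For each approved drug, the growth-inhibition value is the replicate median of per-plate normalised CellTiter-Glo data. Luminescence was log2-transformed and expressed as % activity between solvent and positive control wells. Drugs were applied in triplicate at a single final concentration of about 33 μM for 7 days at 37 °C, 5% CO2 to pHGG cell lines and H9-derived neural stem cells.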

[2] = system: DIPGX37 (H3.3 K27M diffuse intrinsic pontine glioma line)
Outline: as §1

[3] = system: DIPGX7 (H3.3 K27M diffuse intrinsic pontine glioma line)
Outline: as §1

[4] = system: DIPGX9 (diffuse intrinsic pontine glioma line)
Outline: as §1

[5] = system: HGGX39 (paediatric high-grade glioma line)
Outline: as §1

[6] = system: HGGX6 (H3.3 G34R paediatric high-grade glioma line)
Outline: as §1

[7] = system: HNSC
Outline: as §1

[8] = system: SUDIPGIV (diffuse intrinsic pontine glioma line)
Outline: as §1

[9] = system: SUDIPGVI (diffuse intrinsic pontine glioma line)
Outline: as §1

[10] = system: SUDIPGXIII (diffuse intrinsic pontine glioma line)
Outline: as §1

Row | Compound | growth inhibition [1] [%] | growth inhibition [2] [%] | growth inhibition [3] [%] | growth inhibition [4] [%] | growth inhibition [5] [%] | growth inhibition [6] [%] | growth inhibition [7] [%] | growth inhibition [8] [%] | growth inhibition [9] [%] | growth inhibition [10] [%]
1 | CC(=O)OC12COC1CC(O)C1(C)C(=O)C(O)C3=C(C)C(O)CC(O)(C(OC(=O)c4ccccc4)C21)C3(C)C (stereo not given) | 7.46 | 3.33 | 4.76 | 9.41 | 14.7 | 6.8 | 11.9 | 21.5 | 1.87 | 3.01
2 | CNC1CC(N)C(O)C(OC2OC(CO)C(O)C3OC4(OC(C(N)CO)C(O)C(O)C4O)OC23)C1O (stereo not given) | 4.68 | 1.71 | 0.134 | 3.12 | -0.261 | 1.68 | 1.11 | 3.64 | 1.16 | -0.132
3 | CN1[C@@H]2C[C@@H](OC(=O)[C@H](CO)c3ccccc3)C[C@H]1[C@@H]1O[C@@H]12 | -4.79 | -2 | -0.341 | -2.82 | -2.31 | -3.37 | 23.8 | -3.93 | -9.6 | 0.487
4 | c1ccc2c(c1)sc1ccccc12 | -2.47 | -0.0217 | -2.61 | -1.01 | -2.68 | -1.23 | -4.08 | -1.98 | -1.87 | 1.54
5 | COC(=O)C1=CCCN(C)C1 | 2.02 | 4.11 | 0.892 | 1.35 | 1.54 | 1.61 | 1.06 | 0.353 | 3.57 | 1.1
6 | C[N+]1(C)[C@@H]2C[C@@H](OC(=O)[C@H](CO)c3ccccc3)C[C@H]1[C@@H]1O[C@@H]12 | -0.834 | 1.29 | 0.707 | 0.849 | 2.27 | 2.07 | -1.37 | -0.286 | 0.639 | 0.798
7 | O=C(O)c1nn(Cc2ccc(Cl)cc2Cl)c2ccccc12 | 1.18 | 2.18 | 1.47 | -0.0993 | 1.2 | -0.667 | 30.5 | 3.06 | -3.75 | -0.117
8 | CN1c2ccccc2C(NCCCCCCC(=O)O)c2ccc(Cl)cc2S1(=O)=O (stereo not given) | -1.12 | -3.13 | -0.607 | 0.503 | -0.419 | 0.961 | -2.51 | -2.29 | -1.84 | 0.605
9 | CCN(C)C(=O)Oc1cccc([C@H](C)N(C)C)c1 | -0.955 | -0.495 | 1.09 | 0.618 | 1.41 | 0.109 | 4.36 | -1.75 | -2.42 | -0.000881
10 | CCC1(C)CC(=O)NC(=O)C1 | -3.05 | -2.24 | 4.09 | -2.78 | -4.36 | -4.73 | 7 | -2.82 | -6.09 | -0.846
11 | NCCc1c[nH]c2ccc(O)cc12 | -2.73 | 0.315 | -2.87 | -2.24 | -2.22 | -1.35 | -4.26 | 0.704 | -3.47 | 0.646
12 | C=CCN.ClCC1CO1 (stereo not given) | 0.23 | -1.75 | 1.62 | 1.51 | 2.03 | -0.039 | 0.544 | 0.558 | 1.49 | 0.672
13 | O=P1(NCCCl)OCCCN1CCCl (stereo not given) | -2.21 | -0.766 | 5.61 | 0.389 | 3.87 | -0.383 | -5.21 | -2.15 | -7.65 | -1.43
14 | CC(=O)Nc1cc([As](=O)(O)O)ccc1O | -0.747 | 1.33 | -1.33 | -0.567 | 0.328 | 0.00658 | -0.382 | -1.04 | 0.903 | 1.03
15 | O=C(O[C@H]1C[C@H]2CC[C@@H](C1)[N+]21CCCC1)C(O)(c1ccccc1)c1ccccc1 | -4.33 | -1.91 | -0.848 | -3.62 | -4.77 | -4.81 | 20.6 | -1.98 | -6.45 | -0.149
16 | N[C@@H]1C[C@H]1c1ccccc1.N[C@H]1C[C@@H]1c1ccccc1 | 1.4 | 3.63 | 2.09 | -0.549 | 5.28 | 2.4 | 3.66 | 1.14 | 3.88 | 0.0986
17 | C[C@]12CCC(=O)C=C1C=C[C@@H]1[C@@H]2CC[C@@]2(C)[C@H]1CC[C@@]2(O)CCC(=O)O | 0.155 | -0.641 | 2.17 | 1.05 | 0.878 | -0.966 | 37.3 | -0.186 | -0.451 | -0.386
18 | CC(C)N(CCNC(=O)CN1CCCC1=O)C(C)C | 2.94 | 3.86 | 1.76 | 4.77 | 3.31 | 3.19 | 1.2 | -0.694 | 3.19 | 2.1
19 | CNCC(=O)c1ccc(O)c(O)c1 | -1.95 | 2.52 | -0.724 | -0.688 | 0.248 | -0.714 | -1.87 | 0.154 | -1.65 | 3.12
